In article PMC4336329 (PLoS ONE, 2015):
Among all 310,000 compounds or so, about 14,000 (4.5%) showed an effect of 50% or more. Effects have a minus sign here. Shown is part of a subset that was picked to be rich in strong results.

The molecules below were run against human ether-à-go-go-related gene (hERG) potassium channel (human, UniProt Q12809) (assay: primary screen, population patch clamp on CHO cells stably expressing hERG; higher = less effect of the substance).
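Further: peak tail current of the secondary pulse compared with the same well before compound.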

human ether-à-go-go-related gene (hERG) potassium channel, sequence (Q12809 whole entry, looked up): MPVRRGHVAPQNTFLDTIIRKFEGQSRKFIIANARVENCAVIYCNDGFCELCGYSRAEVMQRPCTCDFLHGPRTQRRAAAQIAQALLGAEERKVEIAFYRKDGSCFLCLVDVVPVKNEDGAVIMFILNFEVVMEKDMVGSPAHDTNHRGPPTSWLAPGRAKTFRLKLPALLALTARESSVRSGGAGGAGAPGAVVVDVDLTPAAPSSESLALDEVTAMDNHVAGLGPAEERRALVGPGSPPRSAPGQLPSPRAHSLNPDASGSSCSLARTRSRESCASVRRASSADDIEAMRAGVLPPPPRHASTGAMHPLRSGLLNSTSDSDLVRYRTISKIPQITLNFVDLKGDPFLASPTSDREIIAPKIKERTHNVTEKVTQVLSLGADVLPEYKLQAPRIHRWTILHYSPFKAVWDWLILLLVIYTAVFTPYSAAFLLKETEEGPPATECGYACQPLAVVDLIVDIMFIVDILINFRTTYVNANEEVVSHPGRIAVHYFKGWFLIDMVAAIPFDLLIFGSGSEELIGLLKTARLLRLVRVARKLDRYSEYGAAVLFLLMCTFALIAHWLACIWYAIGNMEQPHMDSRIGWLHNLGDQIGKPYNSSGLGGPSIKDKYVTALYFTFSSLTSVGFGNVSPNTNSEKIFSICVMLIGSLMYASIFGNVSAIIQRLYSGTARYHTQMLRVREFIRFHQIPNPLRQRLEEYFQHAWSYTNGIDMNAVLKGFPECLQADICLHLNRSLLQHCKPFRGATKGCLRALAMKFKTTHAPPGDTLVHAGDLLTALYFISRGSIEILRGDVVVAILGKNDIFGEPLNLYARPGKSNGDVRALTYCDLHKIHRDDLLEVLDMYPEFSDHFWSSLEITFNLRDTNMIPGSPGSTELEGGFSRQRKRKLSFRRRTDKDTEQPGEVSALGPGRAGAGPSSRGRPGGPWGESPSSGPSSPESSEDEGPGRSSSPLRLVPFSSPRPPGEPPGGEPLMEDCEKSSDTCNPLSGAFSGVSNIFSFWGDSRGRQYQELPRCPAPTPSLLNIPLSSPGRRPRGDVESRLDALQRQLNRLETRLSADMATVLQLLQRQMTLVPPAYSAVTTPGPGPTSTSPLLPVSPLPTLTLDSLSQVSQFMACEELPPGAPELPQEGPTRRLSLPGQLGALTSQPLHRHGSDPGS

SMILES | hERG current change (%, negative = inhibition) at 10uM [%]
CCC(C)(C)n1nnnc1CN1CCC(n2c(C)nc3cc(C(F)(F)F)ccc32)CC1 | -5.5
Cc1c(/C=N/NC(=O)c2cc(Br)ccc2O)c(=O)n(C)c(=O)n1C | 3.23
CCOC(=O)c1c(C)[nH]c(C)c1C(=O)COC(=O)/C=C/c1cccc(C(F)(F)F)c1 | 1.35
Cc1ccc(C2CC(c3cccs3)=NN2C(=O)CSc2nc(=O)n3cc(C)ccc3n2)cc1 (stereo not shown) | -66.6
N#CCCN1CCN(S(=O)(=O)c2ccc(S(=O)(=O)NC3CCCC3)cc2)CC1 | -9.4
CCOc1cc(CNCCc2ccc(S(N)(=O)=O)cc2)ccc1OCC(=O)NC1CCCCC1.Cl | -36.3
Cc1ccn2c(Nc3ccccc3)c(-c3ccccn3)nc2c1 | -10.8
COc1cc(CN2CCC(Cc3ccccc3)CC2)cc([N+](=O)[O-])c1O | 0.943
Cc1cc(NCc2ccco2)nc(N2CCC(C(=O)NC3CCCCC3)CC2)n1 | -71.1
CCOC(=O)c1cnc2ccccc2c1Nc1cc(C(=O)O)ccc1C | 14.9
O=c1cc(CN2CCN(Cc3ccc(F)cc3)C(CCO)C2)[nH]c2ccccc12 (stereo not shown) | -61.2
CC1CN(c2ccc([N+](=O)[O-])nc2)CC(C)O1 (stereo not shown) | -21.6
CCOC(=O)C1CCN(CC(O)COCc2cccs2)CC1 (stereo not shown) | -38
CCn1c(CNC(=O)COc2ccc(C(C)C)cc2)nnc1SCC(=O)Nc1ccccc1C(C)C | -55.1
COC(=O)c1ccccc1NC(=S)NC(=O)COc1ccccc1Cl | -4.5
CN(CCOc1ccc(Cl)cc1)CC(O)c1ccccc1.O=C(O)C(=O)O (stereo not shown) | -60.4
COc1cc2c(cc1OC)C(c1cccs1)N(C(=O)c1ccc(S(=O)(=O)N(C)C)cc1)CC2 (stereo not shown) | -72.6
CCn1cc(CN2CCC(C(=O)Nc3ccc(Oc4ccccc4F)cc3)CC2)c(C)n1 | -72.9
Cc1cccn2c(=O)nc(SCC(=O)N3CC(C)OC(C)C3)nc12 (stereo not shown) | 1.96
CCc1ccc(OCC(=O)NCC(c2ccc(Cl)cc2)N2CCCCC2)cc1 (stereo not shown) | -6.4
O=C(Nc1cc(C(=O)N2CCN(c3ccccc3O)CC2)ccc1Cl)c1cccs1 | -60.1
CCC(C)(C)n1nnnc1C(c1cccnc1)N1CCCC(C)C1 (stereo not shown) | 3.14
COc1ccc(CCNC(=O)C2CCN(Cc3nc(-c4ccccc4F)oc3C)CC2)cc1OC | -45.4

SMILES | hERG current change (%, negative = inhibition) at 10uM [%]
CC1CCCN(CC(=O)Nc2cccc([N+](=O)[O-])c2)C1 (stereo not shown) | -16.7
Cc1nn(C)c(C(=O)N/N=C/c2cc3c(cc2Br)OCO3)c1Br | 11.2
CCOc1ccc(C(=O)N2CCC(C(=O)c3ccc4c(c3)OCCO4)CC2)cc1 | -75.7
CCc1sc(C(=O)Nc2cc(S(=O)(=O)N3CCOCC3)ccc2OC)cc1C | 7.24
COc1ccc(NC(=O)CC2Oc3ccc(C)cc3NC2=O)cc1 (stereo not shown) | 11.3
COc1cc(NC(=O)NS(=O)(=O)c2ccc(C)cc2)cc(OC)c1 | -1.04
O=C(CN(c1ccccc1)S(=O)(=O)c1ccccc1)N1CCOCC1 | 4.9
Cc1ccccc1CSCc1ccc(C(=O)NCCCN2CCOCC2)o1 | -47.6
O=C(N/N=C\c1ccc(F)cc1)c1ccc(Cn2cc(Br)c([N+](=O)[O-])n2)o1 | -59.9
CCOC(=O)c1cc2c(=O)n3cccc(C)c3nc2n(CC(C)C)c1=NC(=O)c1ccco1 | -69.7
Cc1ccccc1CN1C[C@@H]2C[C@@H](c3cn(C)nc3-c3ccccc3)N3CCC[C@@]23C1=O | 3.15
CCN1C(=NCCc2cccs2)N[C@@H](c2cccs2)C(C(=O)OC)=C1C | -64.2
Cc1ccc(-n2ncc(C(=O)Nc3ccc(Cl)cc3)c2C2CCNCC2)cc1C.Cl | -71.7
COc1ccc(-c2ccc(C#N)c(SCC(=O)Nc3sc4c(c3C#N)CCC4)n2)cc1OC | 10.3
CCCN1CCC(N(C)CCc2ccc(OC)c(OC)c2)CC1 | -11.4
CC(C)c1nc(SCC(=O)N2CCCC2)c2c(=O)n(C)c(=O)n(C)c2n1 | -21.8
COCCNC(=S)N1CCN(C(c2ccccc2)c2ccccc2)CC1 | -10.1
CNC(=O)NNC(=O)c1csc(Cc2c(Cl)sc3ccc(Cl)cc23)n1 | -52.1
Cc1nc2ccccn2c1C(=O)N/N=C/c1ccc([N+](=O)[O-])o1 | -64.1
CCn1c(CN2CCN(C(=O)c3ccco3)CC2)nc2c1c(=O)n(C)c(=O)n2C | -16.4
CC(=O)Nc1ccc(S(=O)(=O)N2CCN(c3ccccn3)CC2)cc1 | -3.36
O=C(N/N=C\c1cccc(F)c1)c1ccc(Cn2cc(Br)c([N+](=O)[O-])n2)o1 | -33.9
Cl.O=C(NC1CCN(Cc2ccccc2)CC1)c1cc(-c2ccccn2)nc2ccccc12 | -69.4

SMILES | hERG current change (%, negative = inhibition) at 10uM [%]
N#CCN1C(=O)NC2(CCCc3sccc32)C1=O (stereo not shown) | 11.1
CC(C)(C)NC(=O)C(Cc1ccccc1)NS(=O)(=O)c1cccc2nsnc12 (stereo not shown) | -1.39
COc1ccc(-c2nc(CC(=O)O)cs2)cc1 | 6.7
CN(CC(=O)Nc1ccccc1Cl)C(=O)COC(=O)c1nc(Cl)ccc1Cl | -20
COc1ccc(CCNC(=O)/C=C\c2ccccc2)cc1OC | -7.74
CCC1(C)Cc2nc3[nH]c(=S)n(-c4ccccc4C)c(=O)c3cc2CO1 (stereo not shown) | 4.44
CC1=C(C(=O)N2CCCC(CCC(=O)NCc3ccc(F)c(F)c3)C2)OCCO1 (stereo not shown) | 3.36
Cc1cc(C)c(C)c(S(=O)(=O)NCc2ccc(C(=O)N3CCN(C)CC3)cc2)c1C | -4.7
CCN1CCCC1CNCc1cccc(OC)c1OCc1ccccc1F.Cl (stereo not shown) | -54.4
CCOC(=O)C1=NN(c2cccc(Cl)c2)C2=NC(C)=C(C(=O)OC)C(c3cccs3)N12 (stereo not shown) | 6.72
N#CC1=C(N)Oc2cc(O)ccc2C1c1cccnc1 (stereo not shown) | 27.4
Cc1cccc(/C=C2/Sc3ccc(C(=O)NCCCN4CCOCC4)cc3NC2=O)c1 | -25.3
CCn1cc(C(=O)NCc2ccco2)c(=O)c2cc(S(=O)(=O)N3CCCC3)ccc21 | -4.37
CCN(CC)c1ccc(N=Cc2c(O)[nH]c(=O)[nH]c2=O)cc1 | -1.25
COc1ccc(/C=N/N2CCN(c3ccncc3S(=O)(=O)N3CCCCC3)CC2)cc1 | 10.3
COc1ccc(S(=O)(=O)N2CCC(N3CCCC3)CC2)cc1 | 22.3
CCOC(=O)C1(Cc2ccccc2C(F)(F)F)CCN(Cc2ccon2)CC1 | -2.88
COc1cccc(C(=O)N2CCN(C3CCCCC3)CC2)c1.O=C(O)C(=O)O | -13.5
O=C1CC2(CCCCC2)Oc2ccc(Cl)cc21 | 1.26
O=C(NNCC(O)COc1ccccc1)c1ccccc1 (stereo not shown) | 1.06
Cc1n(C)c2cc(Cl)ccc2[n+]1Cc1ccccc1.[I-] | -3.49
CN(C)CCN(C(=O)c1ccc2ccccc2c1)c1nc2ccc(Br)cc2s1.Cl | 13.2
CC(=O)NCCn1c(SCc2cc(=O)n3cc(Cl)ccc3n2)nc2ccccc2c1=O | -50.7

SMILES | hERG current change (%, negative = inhibition) at 10uM [%]
COC(=O)c1c(NC(=O)CCN2CCOCC2)sc2c1CCCC2 | -26
O=C(c1ccc2ncsc2c1)N1CCCCC1 | 17.9
O=C(c1cc(Cl)cc(Cl)c1)N1CCC(=O)N(C(COCc2ccccc2)Cc2ccccc2)CC1 (stereo not shown) | -10
Cc1cc(=O)n2c3ccccc3n(CC(O)CN3CCN(Cc4ccccc4)CC3)c2c1C#N (stereo not shown) | -62.8
Clc1ccc(CN2CCCCCC2)cc1Cl | -7.66
Cc1cc(C)c2c(N)c(C(=O)NC3CC3)sc2n1 | 8.51
COc1cccc(/C=N/NC(=O)CN(C2=NS(=O)(=O)c3ccccc32)c2ccccc2)c1 | 0.919
O=C(COC(=O)C1CCCCC1)Nc1ccc(N2CCCCC2)cc1 | 2.16
S=C(NCc1ccccc1)N1CCN(C2CCCCC2)CC1 | -62.6
CCOCCCNC(=S)N1CCN(C(=O)C(=O)Nc2ccc(C(=O)OC)cc2)CC1 | -40.6
O=[N+]([O-])CC(=Nc1ccc(F)cc1)N/N=C\c1oc(O)c2ccccc12 | -0.338
COc1ccc(-c2cc3c(=O)n(CC(=O)Nc4cccc(Cl)c4)nc(C)n3n2)cc1 | 14.8
CCC1CCc2sc(C(=O)N3CCCN(C)CC3)cc2C1 (stereo not shown) | -12.9
O=C(O)C(F)(F)F.c1cn2c(NC3CCCCC3)c(-c3ccc(SC4CCCCC4)cc3)nc2cn1 | 9.49
O=C(CN1CCN(c2ccccc2)CC1)Nc1ccccc1Sc1ccccc1 | 9.55
O=[N+]([O-])c1ccc(N2CCN(S(=O)(=O)c3ccccc3)CC2)cc1 | -46.9
Cc1cn(C(=O)c2cccc(Br)c2)c(C)n1 | 15
CC(=O)Nc1ccc(CN2CCN(Cc3ccc(C)cc3)C(CCO)C2)cc1 (stereo not shown) | -34.5
COC(=O)COc1ccc(S(=O)(=O)N2CCN(c3ccccc3F)CC2)cc1 | -3.27
O=[N+]([O-])c1ccc(O)c(/C=N/n2cnc3ccccc32)c1 | 19.2
COc1ccc2nc(Sc3c([N+](=O)[O-])nc(C)n3Cc3ccccc3)[nH]c2c1 | -12.7
Cc1cc(C)c(OCC(=O)N/N=C/c2ccco2)c(C)c1 | -3.8
